The whole screen tested about 290,000 compounds, of which about 3,500 (1.2%) were called active. Many of the other results were omitted from the sample, so actives are more common in it than they were. Unmarked numbers belong to inactive results.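 The calls were made as follows: active = inhibition above the campaign mean inhibition over all tested compounds plus 3 SD (cut at about 28% in these data); inactive = the rest.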
These compounds were tested on M18 aspartyl aminopeptidase (Plasmodium falciparum 3D7) (assay: PfM18AAP inhibitors, malaria aminopeptidase, primary screen, biochemical, QFRET, recombinant enzyme (AID 1822;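 also: 0% = plate median of test compound wells and 100% = 2 mM ZnCl2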)). Conditions: H-Glu-NHMec fluorogenic cleavage, at 7.35 µM, active compounds read high.

| Structure (SMILES) | inhibition |
| --- | --- |
| C/C(=N\Nc1cccc(C(=O)O)c1)c1ccc2c(c1)Nc1ccccc1S2 | 28.6% (active) |
| Cc1[nH]c(C)c(S(=O)(=O)N2CCN(c3cccc(C(F)(F)F)c3)CC2)c1C(=O)N1CCCCC1 | 3.83% |
| COc1cccc(C(=O)NNS(=O)(=O)c2ccc(F)cc2)c1 | 10.3% |
| CCc1ccc(-c2cc3c(=O)n(CC(=O)NCCCN4CCN(Cc5ccccc5)CC4)nc(C)n3n2)cc1 | -0.45% |
| CCN(C(=O)CSc1ncn[nH]1)c1cccc2ccccc12 | 19% |
| CCOc1ccccc1-c1cc(C(=O)N/N=C(\C)c2cccnc2)c2ccccc2n1 | 1.07% |
| O=c1c2ccccc2nc(N/N=C/c2ccccc2)n1O | 3.06% |
| N#Cc1c(-c2ccccc2)nc(SCc2cccc(C(F)(F)F)c2)[nH]c1=O | 0.63% |
| CCN1/C(=C/C(=S)Nc2ccccc2)Sc2ccccc21 | 46.3% (active) |
| O=c1cc(Cl)c2ccccc2n1-c1ccccc1 | 1.05% |
| Cc1ccc(OCC(=O)Nc2nnc(-c3ccco3)s2)cc1 | -1.67% |
| C=CCOc1cccc(CNCc2cccnc2)c1 | -17.3% |
| Cc1c(OC(C)C(=O)NCC2CCC(C(=O)O)CC2)ccc2c1oc(=O)c1ccccc12 (stereo not drawn) | 5.1% |
| CC1CCN(C(=O)/C(=C\c2ccccc2)NC(=O)c2ccccc2)CC1 | -0.48% |
| O=C(CSc1ncn[nH]1)Nc1nc(-c2cccc([N+](=O)[O-])c2)cs1 | 41.6% (active) |
| COc1cccc(C(=O)Nc2nnc(S(=O)(=O)N3CCOCC3)s2)c1 | 1.13% |
| CC(C)(C)NC(=O)NC(=O)COC(=O)C1c2ccccc2Oc2ccccc21 | 6.75% |
| COc1ccc(/C=C/C(=O)Nc2cccnc2)cc1OC | -3.57% |
| O=C1c2ccccc2C(=O)N1CCOc1ccc(F)cc1 | -6.45% |
| O=C(CN1CCN(c2cccc(Cl)c2)CC1)Nc1ccc(S(=O)(=O)N2CCOCC2)cc1 | -3.74% |
| COc1ccc(C(=O)CCC(=O)Nc2ccc(Cl)cc2)cc1 | -1.71% |
| Cc1cc(C)c2nc(N(CCN(C)C)C(=O)/C=C/c3cccs3)sc2c1 | 0.71% |
| Cc1cc2ccccc2n1CCC(=O)O | 10.5% |
| CCOc1ccc(C2C(C#N)=C(N)N(N(C)C)C3=C2C(=O)CCC3)cc1 (stereo not drawn) | 8.27% |
| CSCCC(NS(=O)(=O)c1ccc(C)cc1)C(=O)N1CCCC1 (stereo not drawn) | -2.59% |
| O=C(CN(Cc1ccccc1)C(=O)CCC(=O)Nc1ccccn1)NCCc1ccccc1 | 0.21% |

| Structure (SMILES) | inhibition |
| --- | --- |
| O=C(CSc1nc2ccc([N+](=O)[O-])cc2[nH]1)c1ccc(Cl)cc1 | 3.49% |
| COc1ccc2oc(=O)cc(-c3cc4ccccc4o3)c2c1 | 21.1% |
| COc1cc(/C=N\Nc2ccc([N+](=O)[O-])cn2)ccc1OCC(=O)O | 43.1% (active) |
| COc1ccc(CCNC(=O)CN2C(=O)COc3ccc(S(=O)(=O)N4CCCC4)cc32)cc1OC | 0.73% |
| Cc1[nH][nH]c(=O)c1N=Nc1ccccc1 | -5.94% |
| COc1cccc(/C=N/Nc2cc(C)nc(-c3ccccc3O)n2)c1O | 52.7% (active) |
| CCS(=O)(=O)c1cc([N+](=O)[O-])c(Sc2ccccc2N)s1 | 38.9% (active) |
| CCOc1ccc(C2C3=C(CCCC3=O)N(CC(=O)O)C3=C2C(=O)CCC3)cc1 | 32.6% (active) |
| CC1CC(C)CN(CCCNC(=O)c2csc3c2CCCCC3)C1 (stereo not drawn) | -10.4% |
| S=C(NCCCc1ccccc1)Nc1ccc(Br)cc1 | -6.24% |
| COc1cc(CC(=O)N2CCC(n3nccc3NC(=O)C3CC3)CC2)cc(OC)c1OC | 1.44% |
| CSc1n[nH]c(=S)n1N | 32.7% (active) |
| Oc1ccc(Br)cc1/C=N/Nc1ccccn1 | 15.5% |
| COc1ccc(S(=O)(=O)Nc2ccc(S(=O)(=O)N3CCCCC3)cc2)cc1OC | 4.79% |
| CCOC(=O)c1c(-c2ccccc2)oc2ccc(OCC(N)=O)cc12 | 4.97% |
| CC(C)C1Cc2c(sc3c2c(=O)n(-c2ccccc2)c2nncn32)CO1 (stereo not drawn) | 9.11% |
| Cc1ccc2c(c1)c1ncn(Cc3ccc(F)cc3)c(=O)c1n2C | -2.55% |
| NC(=O)C1CCN(C(=O)/C(=C/c2ccco2)NC(=O)c2ccccc2)CC1 | 35.1% (active) |
| Cc1ccc(N(C(=O)CNC(=O)c2ccco2)C(C(=O)NC2CCCC2)c2ccncc2)cc1 (stereo not drawn) | 0.63% |
| O=C(c1ccc(Cl)c(S(=O)(=O)N2CCCCC2)c1)N1CCCCCC1 | -4.84% |
| COc1ccc(C2C3=C(CCCC3=O)N(CC(=O)O)C3=C2C(=O)CCC3)cc1 | 5.23% |
| O=C(Nc1ccc(C(=O)N2CCOCC2)cc1)Nc1cccc(C(F)(F)F)c1 | -2.75% |
| COc1ccccc1NC(=O)c1ccc(N2CC3CC(C2)c2cccc(=O)n2C3)c(NC(=O)c2cccnc2)c1 (stereo not drawn) | 29.5% (active) |
| CC(=O)c1ccc(NC(=O)c2ccc(-n3cncn3)c([N+](=O)[O-])c2)cc1 | -11.7% |
| Nn1cnnc1N/N=C/c1cc([N+](=O)[O-])c(Cl)cc1Cl | 30% (active) |
| Cc1cc(C)nc(N/N=C/c2ccncc2)n1 | 11% |

| Structure (SMILES) | inhibition |
| --- | --- |
| CCN(CC)c1ccc2oc(=O)c(C)nc2c1 | 55.5% (active) |
| O=C(NCCCn1ccnc1)c1cc(-c2ccccc2)on1 | -9.41% |
| CN(C)c1ccc(CNC(=O)CN2C(=O)COc3ccc(S(=O)(=O)N4CCCC4)cc32)cc1 | 4.42% |
| COc1ccccc1CNC(=O)c1ccc(CS(=O)(=O)c2ccccc2)o1 | -0.58% |
| ClC1(Cl)CC1CSc1ncn[nH]1 (stereo not drawn) | 34.4% (active) |
| O=C(CN1C(=O)COc2ccc(Cl)cc21)Nc1ccc(N2CCOCC2)cc1 | -12.7% |
| COc1cc(CNCc2ccc3c(c2)OCO3)c([N+](=O)[O-])cc1OC | 13.5% |
| COc1ccc2c(c1)C(C)=CC(C)(C)N2C(=O)CNCc1ccc2c(c1)OCO2 | 12.3% |
| Cc1ccc(C)c(NC(=O)NNC(=O)c2ccc3ccccc3c2O)c1 | 41% (active) |
| C=CCc1cccc(/C=N/NC(=O)COc2ccc(-n3cnnn3)cc2)c1O | 11.8% |
| COCCCNC(=O)C1CC(=O)N(CCc2ccc(F)cc2)C1 (stereo not drawn) | 2.65% |
| COc1ccc(CC(=O)Nc2nc(-c3ccc(F)c(F)c3)cs2)cc1OC | 0.44% |
| COc1ccc(Cc2nnc(N/N=C/c3ccccc3O)[nH]c2=O)cc1OC | 54.3% (active) |
| CNC(=S)NNC(=O)c1ccc(N(C)C)cc1 | 37.4% (active) |
| CN(C(=O)CC1C(=O)NCCN1Cc1ccc2ccccc2c1)C1CCOCC1 (stereo not drawn) | 9.14% |
| C=CCNC(=O)c1ccccc1SCc1c(C)noc1C | -1.38% |
| CCOc1ccc(S(=O)(=O)N2CCN=C2Cc2ccccc2)cc1C | -0.06% |
| COc1ccc(C2/C(=C(/O)c3ccc4c(c3)CC(C)O4)C(=O)C(=O)N2Cc2ccncc2)cc1 (stereo not drawn) | 16.6% |
| COc1ccc(OC)c(C(O)c2nc3ccccc3n2C)c1 (stereo not drawn) | 2.35% |
| Cc1cc(F)ccc1N1CCC(N2CCN(C)C(CCO)C2)CC1 (stereo not drawn) | -5.24% |
| CC(=O)c1ccc(-c2ccc(Cn3c(C)nc4cc(N)c(C)nc43)cc2)cc1 | -5.95% |
| COc1cc(/C=N/O)ccc1OCc1ccc([N+](=O)[O-])cc1 | 2.23% |
| COc1ccc(/C=N/N=C2/C(=O)Nc3ccccc32)cc1O | 30.7% (active) |
| COc1ccc(Br)cc1/C=N/n1c(C)nnc1C | 0.59% |
| O=S1(=O)CCOC[C@H](CC2CCCCC2)N1Cc1ccc(F)cc1 | -13.1% |
| CN(C)c1ccnc2sc(C(=O)c3ccccc3)c(N)c12 | 1.38% |

| Structure (SMILES) | inhibition |
| --- | --- |
| COC(=O)c1ccccc1Sc1c(/C=N/OCc2ccc(Cl)cc2)c(C(F)(F)F)nn1C | 2.22% |
| COc1ccc(N/C=C(\C2OC(=O)c3ccccc32)[N+](=O)[O-])cc1 (stereo not drawn) | 38.8% (active) |
| Cc1csc(NC(=O)Nc2ccccc2[N+](=O)[O-])n1 | 9.93% |
| COc1ccc(OCc2nnc3n2N=C(c2ccccc2)C(CC(=O)O)S3)cc1 (stereo not drawn) | 33.1% (active) |
| CC1=C(C)C(=O)OC(C(C)C2CCC3C4CC=C5CC(OC6OC(COC7OC(CO)C(O)C(O)C7O)C(O)C(O)C6O)CC(O)C5(C)C4CCC23C)C1 (stereo not drawn) | 3.15% |
| O=C(O)CCn1c(O)c(C=C2N=c3ccccc3=N2)sc1=S | 37.6% (active) |
| Cc1ccc(/C=N/NC(=O)CSc2ccccn2)o1 | 5.97% |
| Cc1ccc(C)c(NC(=O)CCC(=O)NNC(=O)c2cccs2)c1 | -0.77% |
| O=[N+]([O-])c1ccc(N2CCSCC2)cc1O | 7.26% |
| COc1cccc(CC(=O)Nc2nc(-c3ccc(OC)c(OC)c3)cs2)c1 | -8.12% |
| O=C(CSC(=S)N1CCOCC1)c1ccccc1 | 4.44% |
| CN(Cc1ccccc1)CC(O)COc1ccc(CNCc2cc3ccccc3s2)cc1 (stereo not drawn) | -3.49% |
| O=C(O)C1CCN(c2ccc([N+](=O)[O-])cc2[N+](=O)[O-])CC1 | -4.27% |
| Cc1cc(=O)oc2c(C)c(OC(C)C(=O)NC3CCN(Cc4ccccc4)CC3)ccc12 (stereo not drawn) | -1.22% |
| CC(C)OCCCNC(=O)CN1C(=O)/C(=C/c2ccccc2F)Oc2ccccc21 | -19.2% |
| CC(=O)N/N=C/c1cc2c(cc1[N+](=O)[O-])OCO2 | 6.95% |
| COc1ccc(CCN(C)C(=O)C23CC4CC(CC(Cl)(C4)C2)C3)cc1OC | -8.52% |
| NC(=O)N/N=C\c1cccs1 | 1.75% |
| COc1ccc(N2CCN(c3ccc([N+](=O)[O-])cc3Cl)CC2)cc1 | -8.52% |
| CN(C)S(=O)(=O)c1cccc(NC(=S)NCc2ccc3c(c2)OCO3)c1 | -10.4% |
| CC(C)NC(=O)C(=O)N/N=C/c1ccco1 | -9.66% |
| CC(=O)N(C)c1ccc(NC(=O)C(F)(F)F)cc1 | -1.27% |
| COc1ccccc1C(=O)N(C1=NC(C)CS1)c1ccc(Cl)cc1 (stereo not drawn) | -8.55% |
| CC1CCN(C(=O)c2ccc3c(=O)n4c(nc3c2)CCCCC4)CC1 | -5.35% |
| S=c1[nH]c(-c2cccs2)cn1-c1ccccc1 | 38.5% (active) |

Reference: PubChem BioAssay AID1822 (The Scripps Research Institute Molecular Screening Center, 2009)
